Bioassay records from PubChem.
HepG2 tox: qHTS for Inhibitors of TGF-b: Cytotox Counterscreen; HepG2 CAGA-GFP viability, ATP luminescence, 18 h; Potency, µM (titrated, usually from 46.1 µM), for the others: at the top dose activity change, negative = cytotoxicity, usual class: cytotoxic; 0.76% of 410,000 active; AID 588856, 2011; further: potency means the concentration at half of the fitted maximal effect
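CellTiter-Glo luminescence gave cytotoxicity after 18 hours at 37 degrees C. The cells were HepG2 CAGA-GFP in 1% FBS DMEM, stimulated with 500 pg/mL TGF-beta after compound addition. %Activity was normalised to no-cell wells (complete cell-killing) and DMSO (no toxicity), and curves were fitted and classified.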
ATXN viability: Viability Counterscreen for Primary qHTS for Inhibitors of ATXN expression. S2 cells (HEK-293 line with an ATXN2-luciferase reporter) viability, CellTiter-Fluor protease fluorescence, 24 h. Potency, µM (series often up to 56.7 µM), actives largely listed as cytotoxic. 0.49% of 400,000 active. AID 651635, 2014; further: potency means the concentration at half of the fitted maximal effect; nearly all actives have a fitted effect of over 40% in size
TGFb inhibitor: qHTS for Inhibitors of TGF-b | HepG2 CAGA-GFP TGF-b/SMAD3 reporter, GFP fluorescence, 18 h; TGF-beta stimulated, 500 pg/mL final | Potency, µM (titrated, usually from 46.1 µM), inactives show at the top dose activity, negative = inhibition, most hits filed as inhibitors | 1.2% of 410,000 active | AID 588855, 2011; further: potency means the concentration at half of the fitted maximal effect; on the % scale 0 is the no-effect control and ±100 the full control effect; nearly all actives have a fitted effect of over 65% in size
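HEPG2 CAGA-GFP reporter cells (1000/well, DMEM with 1% FBS) received compounds, then recombinant TGF-beta at 500 pg/mL final for 18 hours at 37 degrees C. Per-cell GFP summed per well was normalised to unstimulated and stimulated DMSO controls before curve fitting.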
ATXN2 expr inh: Primary qHTS for Inhibitors of ATXN expression. Potency, µM (titrated, usually from 57 µM), without a hit: at the highest dose activity change, negative = inhibition, hits mostly inhibitors. AID 1745845, 2022. HEK-293 ATXN2-luciferase reporter, luminescence, 24 h. 0.72% of 360,000 active; further: potency means the concentration at half of the fitted maximal effect; on the % scale 0 is the no-effect control and ±100 the full control effect; nearly all actives have a fitted effect of over 55% in size
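qHTS (up to 57 uM final) was run with 24 h compound exposure of reporter cells at 37 °C. Each well was multiplexed: SteadyGlo luminescence measured ATXN2-luciferase expression after a fluorogenic Gly-Phe-AFC viability readout (25 uM final).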
IL1B secr inh: qHTS for Inhibitors of Inflammasome Signaling: IL-1-beta AlphaLISA Primary Screen; THP-1 LPS/ATP IL-1B secretion, AlphaLISA, 16 h; stronger effect = lower value; activity change, % at 57.5 µM; 4.7% of 360,000 active; in the data active means activity change below about -50%; inconclusive means mostly about -30% to -49%; further: on the % scale 0 is the no-effect control and ±100 the full control effect
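THP-1 cells pretreated 1 hr with compounds (up to 57.5 uM final), then stimulated with LPS (250 ng/mL final) plus ATP (1.25 mM final); secreted IL-1B measured by AlphaLISA after 16 hr, decreased signal indicating inhibition.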
An asterisk follows results filed as active; ! = not confirmed by another sample; [ ] = another dose, or the depositor's remark. The list is not random: actives were taken first. Their share in the collection is about 5.7%. Unless noted, the call rests on the fitted dose curve; in most records, active means well fitted curve in the direction sought with a large enough effect; inconclusive means small, poorly fitted or top-dose-only effect, or another doubt; inactive means no such curve, though single readings can be large; an effect the other way counts as inactive or inconclusive.

Screening Cc1ccc(-n2nnnc2SCC(=O)NCC2(N3CCOCC3)CCCCC2)c(C)c1 returned HepG2 tox 0.6%, ATXN viability inconclusive, TGFb inhibitor -11.4%, ATXN2 expr inh 3.6% and IL1B secr inh -12.5.
Screening CC(=O)c1ccc(NC(=O)CCCc2nc(-c3cccc(C)c3)no2)cc1 returned HepG2 tox -20.1%, ATXN viability inconclusive, TGFb inhibitor -34.8% and ATXN2 expr inh -21.2%.
Screening Cc1nc2c(-c3ccc(F)cc3)cnn2c(N)c1-c1ccc(F)cc1 returned HepG2 tox -16.7%, ATXN viability inactive, TGFb inhibitor inconclusive, ATXN2 expr inh 106.0% and IL1B secr inh -67.0*.
For CCCCNC(=O)C[C@@H]1C[C@@]2(C(=O)OCC)CCCC=C2N(CCc2ccc(OC)c(OC)c2)C1=O the results were IL1B secr inh 3.8.
OC(COc1ccc(OCC(O)CN2CCN(Cc3ccccc3)CC2)cc1)CN1CCN(Cc2ccccc2)CC1 (stereo not drawn) was read as HepG2 tox 29.3%, ATXN viability inactive, TGFb inhibitor -1.7%, ATXN2 expr inh -33.5% and IL1B secr inh inconclusive.
`Cc1ccc(CNc2ncnc3sc(C(=O)N4CCC[C@H]4C(N)=O)c(C)c23)o1` gave ATXN viability inactive.
`Nc1cc(-c2ccc(Br)cc2)nn1Cc1ccccc1` gave HepG2 tox -17.8%, ATXN viability inconclusive, TGFb inhibitor -9.1%, ATXN2 expr inh -8.8%[11.3 µM] and IL1B secr inh -68.8*.
Screening COC(=O)c1cc2oc(C)cc2n1Cc1cccc(Cl)c1 returned HepG2 tox 76.9%, ATXN viability inconclusive, TGFb inhibitor 87.9% and ATXN2 expr inh 1.6%.
`Cc1nn(-c2ccccc2)c(N)c1N=Nc1ccc(Cl)cc1` gave HepG2 tox -32.2%, ATXN viability inconclusive, TGFb inhibitor inconclusive, ATXN2 expr inh 37.6% and IL1B secr inh -76.1*.
For COc1cc(/C=C/c2nc3cc(Cl)ccc3c(=O)n2-c2ccc(C)cc2C)cc(OC)c1OC the results were HepG2 tox -18.2% and TGFb inhibitor inconclusive.
CCC(c1ccc(O)c(O)c1)C(CC)c1ccc(O)c(O)c1 (stereo not drawn) was read as HepG2 tox -18.5%, TGFb inhibitor inconclusive, ATXN2 expr inh inconclusive and IL1B secr inh -98.8*.
For COC(=O)C1=C(C)N(CCC2=CCCCC2)C(=O)C1 the results were HepG2 tox -0.5%, ATXN viability inactive, TGFb inhibitor -5.4%, ATXN2 expr inh 22.1% and IL1B secr inh inconclusive.
Screening C1=C/C(=C2/C=Cc3ccccc32)c2ccccc2N1 returned HepG2 tox -33.6% and TGFb inhibitor inconclusive.
For O=C(CCl)N1N=C(c2ccco2)CC1c1cccs1 (stereo not drawn) the results were HepG2 tox -86.4%, TGFb inhibitor inconclusive, ATXN2 expr inh inconclusive and IL1B secr inh -105.5*.
For O=c1c2ccccc2nc(/C=C/c2ccc(Br)cc2)n1CCO the results were HepG2 tox 19.9%, ATXN viability inactive, TGFb inhibitor 16.7%, ATXN2 expr inh -12.0% and IL1B secr inh -82.8*.
Screening Cn1nnnc1SCCNCc1ccccc1OCc1ccccc1Cl returned HepG2 tox -18.7%, ATXN viability inactive, TGFb inhibitor 0.0%, ATXN2 expr inh -22.7% and IL1B secr inh -50.4*.
For Nc1ccc(SC(F)(F)F)cc1C(=O)c1ccccc1 the results were HepG2 tox -103.6%, ATXN viability inactive, TGFb inhibitor 12.6µM*, ATXN2 expr inh -23.1% and IL1B secr inh -102.7*.
Screening N#C/C(=N\Nc1ccc(Cl)cc1)C(=O)c1ccccc1 returned HepG2 tox -36.3%, ATXN viability inconclusive, TGFb inhibitor inconclusive, ATXN2 expr inh inconclusive and IL1B secr inh -52.3*.
`Cc1ccccc1OC(C)C(=O)N1CCC(Cc2ccccc2)CC1` (stereo not drawn) gave HepG2 tox -5.4%, ATXN viability inactive, TGFb inhibitor 0.0%, ATXN2 expr inh -13.7% and IL1B secr inh -54.5*.
`O=C(c1ccc([N+](=O)[O-])o1)N(Cc1nnc(-c2ccccc2Cl)o1)C1CC1` gave HepG2 tox 0.8%, ATXN viability inactive, TGFb inhibitor 1.4%, ATXN2 expr inh -20.2% and IL1B secr inh -13.3.
Screening O=C(N/C(=C/c1ccc(Cl)cc1)C(=O)N1CCOCC1)c1ccccc1 returned HepG2 tox -50.3%, ATXN viability inactive, TGFb inhibitor inconclusive, ATXN2 expr inh -2.8% and IL1B secr inh -5.0.
Screening Cc1c(Cl)cccc1NC(=S)NCCc1ccc(C(F)(F)F)cc1 returned HepG2 tox -2.1%, ATXN viability inactive, TGFb inhibitor inconclusive, ATXN2 expr inh -16.4% and IL1B secr inh -102.2*.
COc1ccc(-n2c(=O)c3c4c(sc3n(CC(=O)N3CCCCC3C)c2=O)CCC4)c(OC)c1 (stereo not drawn) was read as HepG2 tox 3.8% and TGFb inhibitor -7.2%.
Screening COc1ccc(OC)c(CCNC(=O)c2cnn(-c3ccccc3Cl)c2C2CCN(C(=O)OC(C)(C)C)CC2)c1 returned HepG2 tox -18.4% and TGFb inhibitor 10µM*.
CCOC(=O)c1c(NC(=O)c2ccco2)sc2c1CCCCC2 was read as HepG2 tox -79.3%, ATXN viability inactive, TGFb inhibitor 6.9%, ATXN2 expr inh 93.1% and IL1B secr inh 3.6.
For COC(=O)c1ccc(Cn2c(C)c(C(=O)NCc3ccco3)sc2=O)o1 the results were HepG2 tox -1.6%, ATXN viability inactive, TGFb inhibitor 13.9%, ATXN2 expr inh 0.2% and IL1B secr inh -56.1*.
Screening CCOC(=O)c1cc(-c2ccccc2)n(CC(=O)NC2CCC(C)CC2)c1C (stereo not drawn) returned HepG2 tox -3.2% and TGFb inhibitor 0.0%.
`C[N+]1(CC(=O)c2ccc3ccccc3c2)CCOCC1` gave HepG2 tox 3.3% and TGFb inhibitor -3.4%.
